# Source: PubChem BioAssay (The Scripps Research Institute Molecular Screening Center)
# An excerpt weighted towards active compounds, which were near 4.8% of everything screened.
# SMARCA2 activ: SMARCA2 function activation, primary screen. MG213 cells, MMTV-luciferase reporter, dexamethasone, overnight. activation, % at 9.1 µM. 1% of 370,000 active. AID 652017; in the data active = activation above about 7.8%;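 also: 0% = vehicle wells and 100% = reference activator wells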
# hcDAF12 agonist: activates DAF-12 receptor from parasite H. contortus. 1.4% of 370,000 active. activation, % at 6.8 µM. HEK293 hcDAF-12 lit1-tk-luc reporter, luminescence; 0% DMSO, 100% Δ7-dafachronic acid;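 active = activation above the mean of all tested compounds plus 3 SD, cut at about 5.5% in these data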;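 also: 100% = response to 3 µM Δ7-dafachronic acid high control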
# DAX1 inh-1: NR0B1 (DAX1) inhibition; 0.99% of 340,000 active; HEK293 Gal4-DAX1 luciferase reporter, luminescence; AID 504766; inhibition, % at 6.75 µM; P51843;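 active = inhibition above the mean over all tested compounds plus 3 SD, cut at about 4.2% in these data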;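 also: 0% = DAX1-transfected cells with DMSO and 100% = empty-vector control cells with DMSO; inhibition shows as a rise in luminescence from relieved DAX1 repression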
# DAX1 inh-2: blocks DAX1 repression of SF-1 activated StAR promoter; HEK293T StAR-luciferase reporter, SF-1/DAX-1 repression relief; inhibition, % at 6.8 µM; 1.1% of 370,000 active;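 active = inhibition above the mean over all tested compounds plus 3 SD, cut at about 3.6% in these data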;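 also: 0% = DAX-1 cells with DMSO and 100% = cells lacking DAX-1 with DMSO; higher inhibition means more luminescence from relief of DAX-1 repression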
# ssDAF-12 act: activators of S. stercoralis DAF-12 nuclear receptor; HEK293 ssDAF-12/GRIP1 lit1-tk-luc reporter, luminescence; % of 3 µM dafachronic acid response; activation, % at 6.8 µM; 1% of 370,000 active;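 active = activation above the mean over all tested compounds plus 3 SD, cut at about 0.9% in these data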;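 also: 0% = DMSO-only wells and 100% = 3 µM delta7-dafachronic acid wells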
# hgDAF-12 ag: hgDAF-12 agonism, primary luciferase screen | AID 687014 | activation, % at 6.8 µM | HEK293 GAL4-hgDAF12 UAS-luciferase reporter, agonist luminescence; normalized to butyrate control | 1.8% of 370,000 active;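 active = activation above a cutoff set at the mean of all screened compounds plus 3 SD, cut at about 10% in these data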;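 also: 0% = DMSO wells and 100% = sodium butyrate wells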
# hgDAF12 ag: hgDAF-12 agonism, confirmation assay. activation, % at 6.8 µM. 80% of 3,300 active. shares compounds with hgDAF-12 ag. HEK293 GAL4-hgDAF12 luciferase reporter, agonist mode; percent of butyrate response. AID 743050;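 active = mean activation over triplicate wells above the hit cutoff derived from the earlier primary screen, cut at about 11% in these data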;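 also: 0% = DMSO low control and 100% = 2 mM sodium butyrate high control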
# LXR ag 2: activates human LXR-beta, counter-screen for DAF-12 agonists; shares compounds with hgDAF-12 ag; HEK293 Gal4-LXR luciferase reporter, 24 h; activation, % at 6.8 µM; 3,300 tested, under 10 active; AID 743051;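 active = mean activation of the triplicate above a set limit carried over from the primary screen, none filed active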
# Target sequence (P55055 whole entry, looked up, the tested form may be a part): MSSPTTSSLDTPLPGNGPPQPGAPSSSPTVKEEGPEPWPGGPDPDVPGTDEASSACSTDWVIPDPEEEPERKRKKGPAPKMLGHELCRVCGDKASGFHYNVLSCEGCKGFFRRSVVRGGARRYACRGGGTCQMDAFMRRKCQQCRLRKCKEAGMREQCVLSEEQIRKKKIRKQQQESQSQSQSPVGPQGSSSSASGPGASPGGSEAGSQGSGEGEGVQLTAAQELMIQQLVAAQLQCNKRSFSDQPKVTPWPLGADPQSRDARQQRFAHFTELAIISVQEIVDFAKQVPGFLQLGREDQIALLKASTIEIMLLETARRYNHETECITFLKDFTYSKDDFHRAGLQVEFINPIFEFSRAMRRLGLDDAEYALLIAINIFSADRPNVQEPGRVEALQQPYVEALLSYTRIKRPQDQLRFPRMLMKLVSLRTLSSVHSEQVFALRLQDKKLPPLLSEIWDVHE
# An asterisk follows results filed as active; x = no result shown.
SMILES,SMARCA2 activ,hcDAF12 agonist,DAX1 inh-1,DAX1 inh-2,ssDAF-12 act,hgDAF-12 ag,hgDAF12 ag,LXR ag 2
CCOC(=O)CSc1nc2cc3c(cc2cc1C#N)OCO3,6,4,2,3,1,14*,15*,1
CCCNC(=O)C[C@H]1CC[C@H]2[C@@H](COc3ccc(NC(=O)c4cncs4)cc3C(=O)N2C)O1,-1,0,x,2,-1,1,x,x
O=C(NC(=S)Nc1ccc(N2CCOCC2)cc1)c1ccco1,3,3,0,2,-1,16*,10,0
O=C(Nc1ccccc1)c1ccc2c(c1)OCCO2,5,5.8*,1,2,0,13*,13*,1
NCCCC(C(=O)O)N(C(=O)OCc1ccccc1)C(=O)OCc1ccccc1 (configuration not stated),-2,-1,x,0,-1,2,x,x
CCOC(=O)[C@]12CCCC=C1N(CCCOC)C(=O)[C@@H]2CC(=O)N1CCN(C(=O)c2ccco2)CC1,-2,1,x,-1,-1,0,x,x
CC(=O)C1=C(C)N(Cc2ccc(Br)cc2)C(=S)NC1c1ccc(F)cc1 (configuration not stated),-6,-1,x,-1,-1,0,x,x
O=c1c2ccccc2nnn1CSc1ccccc1,7,3,1,3.6*,-1,16*,14*,1
Cc1ccc2cc(C3CC(c4cccs4)=NN3S(C)(=O)=O)c(Cl)nc2c1 (configuration not stated),-2,-3,-3,0,-1,1,x,x
Cc1cc(Nc2ccc(Br)cc2)nc(-c2ccccc2O)n1,-1,0,0,-1,-1,-2,x,x
CCC(NC(=O)c1cc(COc2ccc(OC)cc2Cl)on1)c1ccncc1 (configuration not stated),-1,0,0,-4,0,2,x,x
Cn1cccc1C(=O)N1CCN(S(=O)(=O)c2ccc(Br)s2)CC1,-3,-1,x,-1,-2,-3,x,x
CC(C)C[C@H]1COc2cccc(N3CCOCC3)c2S(=O)(=O)N1,-4,0,x,0,-1,0,x,x
c1ccc(C2CCC3(CC2)CCC3NCc2cccs2)cc1 (configuration not stated),x,-2,x,x,-2,-1,x,x
C/C(=N/NC(=O)c1cccs1)c1ccco1,5,3,2,3,0,18*,9,0
O=C(NCCc1ccccc1)OCc1cn(-c2cccc(Cl)c2)nn1,-1,-3,x,0,0,3,x,x
Cc1cccc(NC(=S)NNC(=O)c2ccc3c(c2)OCO3)c1,3,3,3,3.9*,0,18*,13*,0
Cc1ccc2nc(-c3ccc(N4C(=N)SC5CS(=O)(=O)CC54)cc3)sc2c1 (configuration not stated),5,2,1,1,0,14*,13*,0
O=c1c2c(-c3ccccc3)csc2nc2c3ccccc3c(NCCN3CCOCC3)nn12,5,1,0,0,-2,1,x,x
Cc1ccc(/C=C/C(=O)Nc2ccccc2C(N)=O)cc1,5,4,-1,4.4*,0,18*,15*,1
O=C(Nc1ccccc1)c1cc(C2CCCN(C(=O)c3cccs3)C2)on1 (configuration not stated),4,3,x,3,-1,14*,13*,0
CC(=O)NCCC1CCCCN1C(=O)c1cc(COc2cc(C)ccc2C)on1 (configuration not stated),2,5,1,2,1,16*,13*,1
Cc1ccc(-c2cc(C(=O)Nc3cccnc3)[nH]n2)c(O)c1C,5,1,5.7*,1,-1,14*,16*,1
Cc1ccc(Nc2nc(CSc3nnc(-c4ccccc4)n3C)cs2)cc1,2,4,1,2,0,14*,12*,0
COc1ccc(Nc2ccc(N3C(=O)CCCC3=O)cc2[N+](=O)[O-])cc1OC,-3,-3,-1,-1,-2,-3,x,x
SMILES,SMARCA2 activ,hcDAF12 agonist,DAX1 inh-1,DAX1 inh-2,ssDAF-12 act,hgDAF-12 ag,hgDAF12 ag,LXR ag 2
O=C(NNC1=C(C(=O)C(F)(F)F)CCC1)c1cccc(O)c1,7,2,3,4.3*,0,13*,6,0
COc1ccc(C(=O)Nc2nc3cc4c(cc3s2)OCO4)c(OC)c1,3,2,2,3,-1,17*,17*,1
C/C(=N\Nc1ccc([N+](=O)[O-])cc1)c1ccco1,5,3,4.8*,1,0,15*,15*,1
C/C(=N/NC(=O)c1ccoc1C)c1ccc(NC(=O)c2ccncc2)cc1,1,6.4*,2,3.8*,1.3*,17*,9,0
O=C(Nc1ccc2c(c1)OCCO2)NC1CCCCC1,4,5,0,2,1,13*,16*,1
O=C(CC1CCCC1)N1CC[C@H]2[C@H](CCCN2Cc2ccc(F)cc2)C1,1,0,x,-1,-2,3,x,x
CN(c1ccccc1)S(=O)(=O)c1ccc(C(=O)Nc2ncccc2O)cc1,-3,1,0,1,-1,10,x,x
CN(C)C=Nc1ncc2c([nH]c3ccccc32)c1C#N,1,-1,0,0,-2,22*,7,0
CC(=O)/C=C(\C)Nc1ccc(-c2cnc(-c3ccccc3)o2)cc1,6,6.2*,4,4.0*,1,18*,13*,1
CCn1c(O)c(C=Nc2ccccc2)sc1=S,3,3,x,3,0.9*,16*,18*,1
C[C@H]1C2CC(OC(=O)Nc3cccc(F)c3)C(C2)[C@H]2CCCCN21 (some centres not stated),-1,-1,x,-1,0,2,x,x
CCN1Cc2nnn(Cc3ccc(C)cc3)c2-c2ccccc2S1(=O)=O,-2,0,x,-1,-1,-1,x,x
CCOc1ccc2nc(NC(=O)CCC(=O)c3cccs3)sc2c1,7,5,3,1,0,13*,15*,1
COc1cccc(Cn2cc(COC(=O)NCCc3c[nH]c4ccccc34)nn2)c1,-1,-1,x,-1,-1,-2,x,x
COc1ccc(C(=O)c2cc3cccc(OC)c3o2)cc1,4,1,3,3,-1,19*,14*,1
CC(=NNC(N)=S)c1ccc2cc3c(cc2c1)OCO3,6,4,4,3,0,25*,13*,1
CCCCS(=O)(=O)N1CCCc2nc(-c3ccccc3)ccc21,-4,-1,x,0,-1,2,x,x
